Screening results: PubChem BioAssay, National Center for Advancing Translational Sciences (NCATS)
Hits are enriched below; roughly 12% of the tested compounds scored in any of these assays.
Sm TGR inh – S. mansoni TGR enzyme inhibition. Q962Y6. purified TGR, DTNB reduction, TNB absorbance 405 nm. Potency, µM (highest dose often 114 µM), most hits filed as inhibitors. hit rate 3% among 360,000. AID 485364; also: nearly all actives have a fitted effect of over 60% in size
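TGR 20 nM + NADPH 100 uM (dispensed conc.), cpd preinc 15 min RT; start with NADPH (500 uM addition) then DTNB (15 mM addition). Kinetic TNB absorbance, 405 nm filter. Four-parameter Hill fit across titration.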
AmpC detergent – AmpC beta-lactamase inhibition with detergent present. AmpC hydrolysis of nitrocefin, absorbance 480 nm, 0.01% Triton. AID 485294. hit rate 0.041% among 370,000. Potency, µM (top dose mostly 114 µM), most hits filed as inhibitors; also: nearly all actives have a fitted effect of over 25% in size
Target sequence (P00811 whole entry, looked up): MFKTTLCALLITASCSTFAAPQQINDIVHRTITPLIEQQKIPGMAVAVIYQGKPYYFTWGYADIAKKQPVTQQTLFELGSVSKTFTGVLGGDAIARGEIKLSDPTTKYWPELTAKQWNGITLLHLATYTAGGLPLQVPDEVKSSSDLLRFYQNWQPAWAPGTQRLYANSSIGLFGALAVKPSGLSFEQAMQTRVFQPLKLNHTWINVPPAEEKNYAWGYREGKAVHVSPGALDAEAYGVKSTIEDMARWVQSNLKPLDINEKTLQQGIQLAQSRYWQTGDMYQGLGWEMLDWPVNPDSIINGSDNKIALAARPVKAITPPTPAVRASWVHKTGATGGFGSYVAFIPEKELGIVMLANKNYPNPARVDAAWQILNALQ
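20 mM phosphate pH 7.0 + 0.01% (detergent screen) or 0.0001% Triton X-100; 5.3 nM AmpC reagent; cpd preinc 15 min RT; nitrocefin (800 uM stock) to start; A480 q20 s × 4 min; Activity was normalised to no-enzyme and no-compound control wells.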
AmpC inh no detg – blocks E. coli AmpC beta-lactamase in detergent-free assay; P00811; AID 485341; Potency, µM (titrated, usually from 57.1 µM), hits mostly inhibitors; hit rate 0.52% among 330,000; AmpC nitrocefin hydrolysis, absorbance 480 nm, 0.0001% Triton; also: nearly all actives have a fitted effect of over 20% in size
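20 mM phosphate pH 7.0 + 0.01% (detergent screen) or 0.0001% Triton X-100; 5.3 nM AmpC reagent; cpd preinc 15 min RT; nitrocefin (800 uM stock) to start; A480 q20 s × 4 min; Activity was normalised to no-enzyme and no-compound control wells.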
Pf growth 96h – P. falciparum growth inhibition at 96 hours. P. falciparum luciferase reporter growth, 96 h. Potency, µM (doses to about 28.7 µM), usual class: inhibitors. hit rate 6.9% among 320,000. AID 504834
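Two parasite generations (96 h, 37 C, 5% CO2) of compound exposure in infected erythrocytes (0.05% parasitemia, 2% hematocrit). Luciferase-reporter P. falciparum; decreased luminescence indicates inhibited growth, aimed at apicoplast-acting delayed death.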
SARS PLP yeast – blocks SARS-CoV papain-like protease in a yeast assay; S. cerevisiae expressing SARS-CoV PLpro, growth rescue; Potency, µM (doses to about 32.9 µM), hits mostly activators; hit rate 0.19% among 330,000; calls by dose curve; also: nearly all actives have a fitted effect of over 55% in size
Pf growth 48h – inhibits P. falciparum growth in the first generation, 48 h; P. falciparum luciferase growth in erythrocytes, 48 h; Potency, µM (doses to about 28.7 µM), most hits filed as inhibitors; AID 504832; hit rate 5.9% among 310,000
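Parasite viability was followed by luminescence of a genomically integrated firefly luciferase. Cultures held 0.1% parasitemia at 2% hematocrit (final), incubated under 5% CO2 at 37 C.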
Of the large screens only hits and unclear results are named; the others gave an inactive call; ! = repeats disagree. Unless noted, calls follow the shape of the dose curve; as a rule, active = well fitted curve in the direction sought with a large enough effect; inconclusive = small, poorly fitted or top-dose-only effect, or another doubt; inactive = no such curve, though single readings can be large; an effect the other way counts as inactive or inconclusive.

Cc1ccc(NC(=S)NCC2CCCO2)cc1C (configuration not stated)	none
CC1=C(C(=O)Nc2cccnc2)C(c2ccc(F)cc2)n2nc(SCc3ccccc3)nc2N1 (configuration not stated)	none (no result: AmpC inh no detg, Pf growth 96h, SARS PLP yeast, Pf growth 48h)
CCn1cc(S(=O)(=O)c2ccc(C)cc2C)c(=O)c2cc(F)c(N3CCCC3)cc21	none (no result: AmpC inh no detg, Pf growth 96h, SARS PLP yeast, Pf growth 48h)
COc1ccc(NC(=O)CSc2nc3[nH]c(=O)cc(O)c3s2)c(OC)c1	Pf growth 48h 10µM
COc1ccc2c(c1)cc1c(=O)n(CC(=O)NCCc3ccccc3)nc(C)n12	none (no result: AmpC inh no detg, Pf growth 96h, SARS PLP yeast, Pf growth 48h)
CC(Sc1nc2cc(Cl)ccc2s1)C(=O)Nc1cccc(S(=O)(=O)N2CCOCC2)c1 (configuration not stated)	Pf growth 96h 13.1µM
CC(=O)Nc1ccc(NC(=O)CC(C)n2ccnc2)cc1 (configuration not stated)	none
Cc1sc2ncnc(SC(C)C(=O)N3c4ccccc4Sc4ccccc43)c2c1C (configuration not stated)	Pf growth 96h 7.4µM, Pf growth 48h 1.7µM
O=C1CC(c2ccco2)CC2=C1C(c1ccccc1)n1nc(C(F)(F)F)nc1N2 (configuration not stated)	Sm TGR inh inconclusive, Pf growth 48h 9.3µM (no result: Pf growth 96h)
COc1ccc(CNC(=O)c2ccc3c(c2)N(Cc2ccccc2F)C(=O)c2ccccc2S3=O)cc1 (configuration not stated)	none (no result: AmpC inh no detg, Pf growth 96h, SARS PLP yeast, Pf growth 48h)
CCc1ccc(NC(=O)C(C)OC(=O)CC(NC(C)=O)c2ccccc2)cc1 (configuration not stated)	Pf growth 48h inconclusive
CCOc1ccccc1NC(=O)[C@@H](NC(=O)c1cccc(S(=O)(=O)N2CCOCC2)c1)C(C)C	Pf growth 96h inconclusive, Pf growth 48h 13.1µM
Cc1ccc(Sc2c([N+](=O)[O-])c(=O)n(C)c3ccccc23)cc1	Sm TGR inh 2µM, Pf growth 48h inconclusive
COc1ccc(C)cc1NC(=O)CN1C(=O)COc2ccc(C)cc21	AmpC detergent inconclusive, Pf growth 96h 5.2µM, SARS PLP yeast inconclusive
COc1ccc(-c2cc(C(=O)Nc3ccc(C#N)cc3)no2)cc1	none (no result: AmpC inh no detg, Pf growth 96h, SARS PLP yeast, Pf growth 48h)
CC1CCC(C(C)C)C(OCC(O)CN2CCCC(C)C2)C1 (configuration not stated)	Pf growth 96h 13.1µM, Pf growth 48h inconclusive
CC(Sc1nnc2c(n1)[nH]c1ccccc12)C(=O)NC1CCCCC1 (configuration not stated)	Pf growth 48h 9.3µM
O=C(Nc1nc2c(s1)CCCC2)c1nn(Cc2ccccc2)c(=O)c2ccccc12	Pf growth 96h inconclusive, Pf growth 48h inconclusive
COc1cc(C(Nc2ccccn2)c2ccc3ccc(C)nc3c2O)cc(OC)c1O (configuration not stated)	Sm TGR inh 0.35µM, Pf growth 48h inconclusive
CN(CC(=O)Nc1ccc(Cl)c(C(F)(F)F)c1)C(=O)C1CCCO1 (configuration not stated)	none
CCc1ccc(C(=O)C(C)CN2CCCCC2)cc1 (configuration not stated)	Pf growth 96h 1.5µM (no result: Sm TGR inh, AmpC detergent, AmpC inh no detg, SARS PLP yeast)
CN(C)c1ccc(/C=N/NC2=NS(=O)(=O)c3ccccc32)cc1	Pf growth 48h inconclusive
COc1ccc(C2CC(=O)C3=C(C2)Nc2ncnn2C3c2ccccc2)cc1 (configuration not stated)	none (no result: Pf growth 96h)
CC1(C)CC(=O)C(C(=O)c2ccccc2)C(=O)C1Cl (configuration not stated)	Sm TGR inh inconclusive, Pf growth 48h inconclusive
Cn1c(=O)c(=O)n(C)c2cc(S(=O)(=O)Nc3ccc4c(c3)OCCO4)ccc21	Pf growth 48h 3.3µM
COc1cc(CN2CCCC(CO)(Cc3cccc(Cl)c3)C2)cc(OC)c1O (configuration not stated)	Sm TGR inh 28µM, Pf growth 96h inconclusive, Pf growth 48h inconclusive
CCC(=O)N1CCCc2cc(S(=O)(=O)CCC(=O)Nc3ccccc3C)ccc21	Pf growth 96h 5.9µM
CC(Oc1ccc2c3c(c(=O)oc2c1)CCCC3)C(=O)NCCN1CCOCC1 (configuration not stated)	none
CC(C)(C)c1ccc(OCCOc2ccc(C(C)(C)C)cc2NC=O)c(NC=O)c1	Pf growth 96h 2.62µM, Pf growth 48h 10.4µM
O=C(CN1Cc2ccccc2C1=O)Nc1ccc2c(c1)OCCO2	none
COc1ccc(N2C(=O)C(CC(=O)Nc3ccccc3)N(CCC3=CCCCC3)C2=O)cc1 (configuration not stated)	none (no result: AmpC inh no detg, Pf growth 96h, SARS PLP yeast, Pf growth 48h)
